From PubChem BioAssay (NCATS)
Records with an inconclusive call do not appear. Calls of active or inactive are those of the source. Calls follow the shape of the dose curve; as a rule, active = well fitted cell-killing curve with a large enough effect; inconclusive = small, poorly fitted or top-dose-only effect, or effect the other way; inactive = flat fitted curve, though single readings scatter. Where a SMILES comes first, the peptide text is derived from it.

Experiments:
Assay in all cases: Primary qHTS to identify gynecologic anti-cancer compounds using libraries of approved drugs and bioactive compounds (AID 1345084); also: nearly all actives have a fitted effect of over 55% in size
Conditions in all cases: Gynecologic cancer cell panel viability, ATPlite luminescence, 48 h; series mostly up to 57.5 µM
OV90 = system: OV90
Method in brief: (§1)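 Five-concentration response, 48 h; readout is ATP-driven luciferase luminescence.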

PA-1 = system: PA-1
Method in brief: as §1

SKOV3 = system: SKOV3
Method in brief: as §1

Tov-21-G = system: Tov-21-G
Method in brief: as §1

Tov112D = system: Tov112D
Method in brief: as §1
% is scaled to controls: 0 for no effect and ±100 for the full control effect.

Nc1ncnc2c1ncn2[C@H]1O[C@@H](C(=O)N2CCN(CC(=O)Nc3cccc4c3CNC4=O)CC2)[C@H](O)[C@@H]1O
inactive: Potency (OV90) | Potency (PA-1) | Potency (SKOV3) | Potency (Tov-21-G) | Potency (Tov112D)

COc1cc2c(cc1OC)N1C(=O)C[C@@]34C=CC[N@+]5([O-])CC[C@H]2[C@H](CC3)[C@@]145
inactive: Potency (OV90) | Potency (PA-1) | Potency (SKOV3) | Potency (Tov-21-G) | Potency (Tov112D)

C=C(C(=O)O)C1CC(O)C2(C)CCCC(C)(O)C2C1 (stereo not given)
inactive: Potency (OV90) | Potency (PA-1) | Potency (SKOV3) | Potency (Tov-21-G) | Potency (Tov112D)

CSCC[C@H](NC(=O)[C@H](CO)NC(=O)[C@H](CCC(=O)O)NC(C)=O)C(=O)N[C@H](C=O)CC(=O)O (Ac-ESMD-aldehyde)
inactive: activity change, negative = cytotoxicity (OV90) -2.74% [at 11.6 µM] | activity change, negative = cytotoxicity (PA-1) -0.0533% [at 11.6 µM] | activity change, negative = cytotoxicity (SKOV3) 3.55% [at 11.6 µM] | activity change, negative = cytotoxicity (Tov-21-G) -0.444% [at 11.6 µM] | activity change, negative = cytotoxicity (Tov112D) 6.37% [at 11.6 µM]

C=CCc1cc(OC)c(OC(C)C(O)c2ccc(O)c(OC)c2)c(OC)c1 (stereo not given)
inactive: Potency (OV90) | Potency (PA-1) | Potency (SKOV3) | Potency (Tov-21-G) | Potency (Tov112D)

CCC1=C(C)C(=O)C(C)CC12C(=O)CCC2C(=O)O (stereo not given)
inactive: Potency (OV90) | Potency (PA-1) | Potency (SKOV3) | Potency (Tov-21-G) | Potency (Tov112D)

C=CC(C)(O)CC/C=C(\C)C(=O)O[C@@H]1[C@@H](O)[C@H](OC(C)(C=C)CC/C=C(\C)C(=O)O[C@@H]2O[C@H](CO)[C@@H](O)[C@H](O)[C@H]2O)O[C@H](CO)[C@H]1OC(=O)/C(C)=C/CCC(C)(O)C=C (stereo not given in full)
inactive: activity change, negative = cytotoxicity (OV90) -1.43% [at 11.6 µM] | activity change, negative = cytotoxicity (PA-1) 3.07% [at 11.6 µM] | activity change, negative = cytotoxicity (SKOV3) -0.696% [at 11.6 µM] | activity change, negative = cytotoxicity (Tov-21-G) 0.188% [at 11.6 µM] | activity change, negative = cytotoxicity (Tov112D) -0.614% [at 11.6 µM]

O=C(/C=C/c1ccccc1)O[C@@H]1[C@@H](CO)O[C@@](CO)(O[C@H]2O[C@H](CO)[C@@H](O)[C@H](O)[C@H]2O)[C@H]1O
inactive: Potency (OV90) | Potency (PA-1) | Potency (SKOV3) | Potency (Tov-21-G) | Potency (Tov112D)

C[C@@H]1O[C@@H](O[C@H]2[C@H](OC(=O)[C@]34CCC(C)(C)C[C@H]3C3=CCC5[C@@]6(C)C[C@@H](O)[C@@H](O[C@@H]7O[C@H](CO)[C@@H](O)[C@H](O)[C@H]7O)[C@@](C)(CO)C6[C@H](O)C[C@@]5(C)[C@]3(C)CC4)OC[C@H](O)[C@@H]2O)[C@H](O)[C@H](O[C@@H]2OC[C@](O)(CO)[C@H]2O)[C@H]1O[C@@H]1OC[C@@H](O)[C@H](O[C@H]2O[C@H](C)[C@@H](O)[C@H](O)[C@@H]2O)[C@H]1O (stereo not given in full)
inactive: activity change, negative = cytotoxicity (OV90) -9.58% [at 6.55 µM] | activity change, negative = cytotoxicity (PA-1) 3.83% [at 6.55 µM] | activity change, negative = cytotoxicity (SKOV3) 3.05% [at 6.55 µM] | activity change, negative = cytotoxicity (Tov-21-G) -0.147% [at 6.55 µM] | activity change, negative = cytotoxicity (Tov112D) 7.72% [at 6.55 µM]

CC(=O)O[C@H]1[C@H](O[C@H]2CC[C@]34C[C@]35CC[C@]3(C)[C@@H]([C@@]6(C)CC[C@@H](C(C)(C)O)O6)[C@@H](O)C[C@@]3(C)[C@@H]5C[C@H](O[C@@H]3O[C@H](CO)[C@@H](O)[C@H](O)[C@H]3O)[C@H]4C2(C)C)OC[C@@H](OC(C)=O)[C@@H]1O
inactive: Potency (OV90) | Potency (PA-1) | Potency (SKOV3) | Potency (Tov-21-G) | Potency (Tov112D)

C/C=C1/C[N+](C)([O-])C2Cc3c([nH]c4ccccc34)C(=O)CC1C2C(=O)OC (stereo not given)
inactive: Potency (OV90) | Potency (PA-1) | Potency (SKOV3) | Potency (Tov-21-G) | Potency (Tov112D)

Cc1sc(C)c(C(=O)NC2(c3ccc(C(=O)O)cc3)CC2)c1Cc1ccc(C(F)(F)F)cc1
inactive: Potency (OV90) | Potency (PA-1) | Potency (SKOV3) | Potency (Tov-21-G) | Potency (Tov112D)

CCC1(O)CC2c3cc(OC)c(OC)cc3CCN2CC1CC(C)C (stereo not given)
inactive: Potency (OV90) | Potency (PA-1) | Potency (SKOV3) | Potency (Tov-21-G) | Potency (Tov112D)

C/C=C/C(=O)OC1/C=C/C(O)C(OC(C)=O)CCC(=O)OC1C (stereo not given)
inactive: Potency (OV90) | Potency (PA-1) | Potency (SKOV3) | Potency (Tov-21-G) | Potency (Tov112D)

CNc1nc(Nc2cn(C(C)(C)C#N)nc2C)ncc1C(F)(F)F
inactive: Potency (OV90) | Potency (PA-1) | Potency (SKOV3) | Potency (Tov-21-G) | Potency (Tov112D)

Cc1cc(CNC(=O)c2cc(C(=O)NCc3ccc(F)c(C)c3)ncn2)ccc1F
inactive: Potency (OV90) | Potency (PA-1) | Potency (SKOV3) | Potency (Tov-21-G) | Potency (Tov112D)

CC(=O)OC1CC(C(C)(C)O)OC2CCC3(C)OC4=C(C(=O)C=C5C(C)C(OC(C)=O)C6(C)C(C)OC546)C(O)C3C12C (stereo not given)
inactive: Potency (OV90) | Potency (PA-1) | Potency (SKOV3) | Potency (Tov-21-G) | Potency (Tov112D)

Cc1cc(OCCN2CCOCC2)nn1-c1ccc2ccccc2c1
inactive: Potency (OV90) | Potency (PA-1) | Potency (SKOV3) | Potency (Tov-21-G) | Potency (Tov112D)

C[C@]12CCC[C@](C)(C(=O)O)C1[C@@H](O)[C@@H](O)C13CC(CCC12)C(CO)(O[C@@H]1O[C@H](CO)[C@@H](O)[C@H](O)[C@H]1O)C3 (stereo not given in full)
inactive: Potency (OV90) | Potency (PA-1) | Potency (SKOV3) | Potency (Tov-21-G) | Potency (Tov112D)

CC1(C)CC[C@]2(C(=O)O[C@@H]3O[C@H](CO)[C@@H](O)[C@H](O)[C@H]3O)CC[C@]3(C)C(=CCC4[C@@]5(C)CC[C@H](OC6OC(C(=O)O)C(OC7OC(CO)C(O)C(O)C7O)C(O)C6O)C(C)(C)C5CC[C@]43C)C2C1 (stereo not given in full)
inactive: activity change, negative = cytotoxicity (OV90) 8.01% [at 11.6 µM] | activity change, negative = cytotoxicity (PA-1) 3.63% [at 11.6 µM] | activity change, negative = cytotoxicity (SKOV3) 0% [at 11.6 µM] | activity change, negative = cytotoxicity (Tov-21-G) 2.32% [at 11.6 µM] | activity change, negative = cytotoxicity (Tov112D) 1.83% [at 11.6 µM]
